In all, about 94,000 compounds went through this assay and about 4,000 (4.3%) were called active. Entries that show only a call come without a potency. Not shown: some 29% with an inconclusive outcome. Calls follow the shape of the dose curve; as a rule, active = well fitted inhibition curve with a large enough effect; inconclusive = small, poorly fitted or top-dose-only effect; inactive = no such curve, though single readings can be large or run the other way. Many of the other results were omitted from the sample, so actives are more common in it than they were.
Potency is read from the fitted curve at half-maximal effect.

The assay in a line: Cytotoxic Profiling in NIH 3T3 Cell Line of Diverse Libraries Using Quantitative High-Throughput Screening. Also: nearly all actives have a fitted effect of over 55% in size. Particulars: NIH 3T3 viability, CellTiter-Glo ATP luminescence, 48-72 h; series mostly up to 96.7 µM. From the text:
Cell-based phenotypic screening is a commonly used approach to discover biological pathways, novel drug targets, chemical probes and high-quality hit-to-lead molecules. Many hits identified from high-throughput screening campaign are ruled out through a series of follow-up potency, selectivity/specificity, and cytotoxicity assays. Prioritization of molecules with little or no cytotoxicity for a more in-depth downstream evaluation influence the future direction of projects, so cytotoxicity profiling of the screening libraries at early stage is essential for increasing the likelihood of candidate success. In this study, we analyzed results from a cell-based cytotoxicity screening campaign, comprising nearly 10,000 compounds in NCATS annotated libraries, and over 100,000 compounds in a diversity library, evaluated in four normal cell lines (HEK 293, NIH 3T3, CRL-7250 and HaCat) and a cancer cell line (KB 3-1, a HeLa subline) with overall screening outcomes, hit rates, pan-activity and selectivity. For the annotated library, we also examined the primary targets and mechanistic pathways regularly associated with cell death. To our knowledge, this is the first study to use high-throughput screening to profile large libraries for cytotoxicity assessment in both normal and cancer cell lines. In summary, the results generated here constitutes a valuable resource for the scientific community and provides insight on identifying cytotoxic compounds with particular mechanisms of action, and prioritizing compounds with suitable cytotoxicity profile for further evaluation.
NIH 3T3 cells were seeded into white 1536-well plates using a Multidrop Combi peristaltic dispenser (ThermoFisher, Waltham, MA) at a density of 400 cells/well in 5 uL of medium respectively. A pintool (Kalypsys) was used to transfer 23 nL of compound solution to the 1536-well assay plates. After 48 or 72 hr incubation at 37 degree Celsius, 5% CO2 and 95% humidity, 2.5 uL of CellTiter-Glo (Promega) was dispensed into each well using a dispenser (Aspect Automation, St. Paul, MN) with solenoid valves (Lee Valves, Westbrook CT). Plates were left at room temperature for 10 min before imaging the ATP-coupled luminescence using a ViewLux microplate imager (PerkinElmer, Waltham, MA).
A general note: Cellular ATP, detected with luciferase, serves as a proxy for viable cell number.
With `CCCCc1cn(C[C@H]2C[C@@H]3CCN2C[C@@H]3C(=O)NCCNC(C)=O)nn1`, the Potency result was “inactive”.
In the case of `CC(=O)NCCNC(=O)[C@H]1CN2CCC1C[C@@H]2Cn1cc(-c2ccc(C(C)(C)C)cc2)nn1` (stereo not given in full) it was “inactive”; in that of `O=S(=O)(NC[C@H]1C[C@@H]2CCN1C[C@@H]2CN1CCCCC1)c1ccc(Cl)cc1`, “inactive”; in that of `CC1=NOC2(CCN(Cc3c[nH]c4ccccc34)CC2)C1`, “inactive”.
To `COc1ccccc1-c1cc([C@H]2CN3CC[C@H]2C[C@@H]3CNC(=O)c2ccco2)nc(C)n1` belongs “inactive”; to `O=[N+]([O-])c1ccc(N2CC3CCC(C2)N3CC(F)(F)F)nc1`, “inactive”; to `O=C(N1[C@H]2CC[C@@H]1c1cnc(-c3ccccc3)nc1C2)C1(c2ccccc2)CC1`, “inactive”.
To `Cn1cc(CN2CCN(C(=O)COc3ccc(F)cc3)CC2)ccc1=O` belongs “inactive”; to `Cn1cccc1CN1CCC2(COc3ccncc3[S+](=O)([O-])N2)C1` (stereo not given), “inactive”.
On to `Cc1nc(-c2ccc(N(C)C)cc2)cc([C@H]2CN3CC[C@H]2C[C@@H]3CNC(=O)C2CCC2)n1`, for which the Potency was 89.1 µM (active).
In the case of `CCCCc1cn(C[C@H]2CC3CCN2C[C@@H]3C(=O)NCc2ccccc2)nn1` (stereo not given in full) it was “inactive”; in that of `Cc1ccccc1-c1ccc2n(c1=O)C[C@H]1C[C@@H]2CN(C(=O)CSCC(=O)O)C1`, “inactive”; in that of `O=C(O)COCC(=O)N1C[C@@H]2C[C@H](C1)c1c(-c3ccc4ccccc4c3)ccc(=O)n1C2`, “inactive”.
To `CCNC(=O)N1CC2CN(C(C)C)CC(C1)O2` belongs “inactive”.
To `O=S1(=O)NCC2(CCN(Cc3ccc(Cl)s3)C2)Oc2ncccc21` (stereo not given) belongs “inactive”; to `Cc1ccc([C@@H]2CN(Cc3ncc[nH]3)[C@@H]3C4CCN(CC4)[C@@H]32)cc1`, “inactive”.
In the case of `CC(C)NC(=O)NC[C@H]1C[C@@H]2CCN1C[C@@H]2CN1CCCC1`, the Potency result is “inactive”.
To `COCCC(=O)N1CCC2(CC1)c1nccn1-c1ccccc1CN2CC(C)C` belongs “inactive”.
For the compound `Cc1ccc([C@@H]2CN(C(=O)c3ccco3)[C@@H]3C4CCN(CC4)[C@@H]32)cc1`, the Potency entry was “inactive”.
In the case of `FC(F)(F)CN1C2CCC1CN(c1ccc(Cl)nn1)C2` it was “inactive”; in that of `COc1ccc(-c2cn(C[C@H]3C[C@@H]4CCN3C[C@@H]4C(=O)NCc3ccccc3)nn2)cc1`, “inactive”; in that of `CCC(CC)c1cc([C@H]2CN3CC[C@H]2C[C@@H]3CNS(=O)(=O)Cc2ccccc2)nc(-c2ccncc2)n1`, 22.4 µM (active).
To `CCCS(=O)(=O)NC[C@H]1C[C@@H]2CCN1C[C@@H]2c1cc(C2CCCC2)nn1C` belongs “inactive”.
As to `CCOC(=O)[C@H]1CN(C(=O)N2CCOCC2)[C@]2(C)C(=O)N(CC(=O)N(C)C)c3ccccc3[C@H]12`, the Potency entry was “inactive”.
On to `CCC(CC)c1cc([C@H]2CN3CC[C@H]2C[C@@H]3CNC(=O)NCc2ccccc2)nc(-c2ccncc2)n1`, for which the Potency is 20 µM (active).
To `COc1ccc(-c2cc([C@H]3CN4CC[C@H]3C[C@@H]4CNS(=O)(=O)Cc3ccccc3)n(C)n2)cc1OC` belongs “inactive”; to `C=CCN(C)C[C@H]1CN2CC[C@H]1C[C@@H]2CNC(=O)Nc1cccc(SC)c1`, 100 µM (active).
Consider `Cc1nc(-c2ccc(C(F)(F)F)cc2)cc([C@H]2CN3CC[C@H]2C[C@@H]3CNC(=O)c2ccco2)n1`, for which the Potency is 25.1 µM (active).
For `Cc1ccc(C(=O)N2CCC3(CC2)c2nccn2-c2ccccc2CN3C)cc1C`, the Potency entry is “inactive”.
For the compound `Cc1noc(C)c1CC(=O)N1[C@H]2CC[C@@H]1c1cnc(-c3ccccc3)nc1C2`, the Potency result was “inactive”.
Consider `CNC1CCOCC1`, for which the Potency result is “inactive”.
In the case of `CC[C@H]1CN2CC[C@H]1C[C@@H]2CNCc1cccc(C#N)c1` it was “inactive”; in that of `CN(CCc1ccccn1)C[C@H]1CN2CC[C@H]1C[C@@H]2CNC(=O)c1ccccc1`, “inactive”; in that of `C#C[C@H]1CN2CC[C@H]1C[C@@H]2CNC(=O)C1CC1`, “inactive”.
In the case of `CC(C)N1C[C@@H]2OCC(=O)N(Cc3cccnc3)[C@@H]2C1` it was “inactive”.
As to `COc1ccc(-c2cc([C@H]3CN4CC[C@H]3C[C@@H]4CNC(=O)C3CC3)n(C)n2)cc1OC`, the Potency result was “inactive”.
On to `COc1ccc(CC(=O)N2Cc3ccccc3CC3(CCCN3C)C2)cc1` (stereo not given), for which the Potency result is “inactive”.
`Cc1nc(-c2ccc(C(F)(F)F)cc2)cc([C@H]2CN3CC[C@H]2C[C@@H]3CNC(=O)C2CCC2)n1`: the Potency was 20 µM (active).
To `CN(Cc1ccccc1)C[C@H]1CN2CC[C@H]1C[C@@H]2CNC(=O)Nc1cccc(C#N)c1` belongs 100 µM (active); to `COc1ccccc1-c1cc([C@H]2CN3CC[C@H]2C[C@@H]3CNC(=O)c2ccco2)n(C)n1`, “inactive”.
To `O=C(NC[C@H]1C[C@@H]2CCN1C[C@@H]2CN1CCN(c2ncccn2)CC1)c1ccc(C(F)(F)F)cc1` belongs “inactive”; to `CC[C@H]1CN2CC[C@H]1C[C@@H]2CNC(=O)c1ccc(N(C)C)cc1`, “inactive”; to `CCOC(=O)[C@H]1CN(C(=O)c2cc3ccccc3s2)[C@]2(C)C(=O)Nc3ccccc3[C@H]12`, “inactive”.
On to `FC(F)(F)CN1C2CCC1CN(c1cccc(Cl)n1)C2`, for which the Potency entry is “inactive”.
To `O=C(COc1ccccc1)N1C[C@@H]2C[C@H](C1)c1c(-c3ccccc3F)ccc(=O)n1C2` belongs “inactive”.
